SMILES strings stand for the structures. Results filed as inconclusive are left out. Activity calls are given as the source filed them. Rule for the calls: active = hit-call score of the fitted dose curve at least 0.9, where 1 is the maximum; inconclusive = response in the unintended direction; inactive = score below 0.9.

Assay [1] in a line: Tanguay_ZF_120hpf_AXIS_legacy: (Legacy) Oregon State University Tanguay Lab 120 Hour Post-fertilization zebrafish Assay for Body Axis Malformation (AID 2283635).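 For AC50: potency for an increased fraction of larvae scored with body axis malformation.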 Summed up: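 Embryos: 5D wild-type, pronase-dechorionated 4 hpf; static exposure 6–120 hpf, 28C, sealed, dark, 1 embryo/well, 0.64% DMSO. 120 hpf axis malformation scored present/absent; dead embryos excluded. Analysed as gain of signal vs DMSO.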

A short description of assay [2]: Tanguay_ZF_120hpf_EYE_legacy: (Legacy) Oregon State University Tanguay Lab 120 Hour Post-fertilization zebrafish Assay for Eye Malformation (AID 2283636).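 Note: binary presence or absence of eye malformation scored by brightfield in 120 hpf larvae.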 In a few lines: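 Dechorionated Tropical 5D zebrafish embryos, one per well from 6 hpf, static exposure to 120 hpf at 28C, 0.64% DMSO. Eye malformation scored present/absent by brightfield; dead embryos not scored.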

Assay [3] is described as follows: Tanguay_ZF_120hpf_SNOU_legacy: (Legacy) Oregon State University Tanguay Lab 120 Hour Post-fertilization zebrafish Assay for Snout Malformation (AID 2283637). In a few lines:
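Dechorionated tropical 5D wild-type zebrafish embryos exposed statically from 6 to 120 hpf at 28C, one per well, in 0.64% DMSO. Snout malformation scored as present/absent by brightfield at 120 hpf; dead embryos not scored.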

The nature of assay [4]: Tanguay_ZF_120hpf_JAW_legacy: (Legacy) Oregon State University Tanguay Lab 120 Hour Post-fertilization zebrafish Assay for Jaw Malformation (AID 2283638). In a few lines:
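Binary jaw-malformation calls at 120 hpf by brightfield imaging; DMSO (0.64% v/v) = baseline. Embryos: 5D wild-type, pronase-dechorionated, one per well from 6 hpf, static exposure, 28C, sealed, dark.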

Assay [5] can be described thus: Tanguay_ZF_120hpf_OTIC_legacy: (Legacy) Oregon State University Tanguay Lab 120 Hour Post-fertilization zebrafish Assay for Otic Vesicle Malformation (AID 2283639). Summed up: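 Tropical 5D wild-type zebrafish embryos were exposed statically in sealed, foil-covered plates at 28C until 120 hpf, with 0.64% (vol/vol) DMSO final. Otic vesicle malformation was scored present/absent by brightfield microscopy, with DMSO as baseline.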

Assay [6] is described as follows: Tanguay_ZF_120hpf_PE_legacy: (Legacy) Oregon State University Tanguay Lab 120 Hour Post-fertilization zebrafish Assay for Pericardial Edema (AID 2283640). In a few lines: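 Static waterborne exposure, 5D wild-type embryos, 28C, to 120 hpf; final DMSO 0.64% (vol/vol). Binary PE call at 120 hpf by brightfield; fitted upward vs DMSO baseline. 5uM trimethyltin chloride as positive control.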

The nature of assay [7]: Tanguay_ZF_120hpf_SOMI_legacy: (Legacy) Oregon State University Tanguay Lab 120 Hour Post-fertilization zebrafish Assay for Somite Malformation (AID 2283647). In a few lines: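 Binary brightfield scoring of somite defects at 120 hpf in 5D wild-type larvae; one dechorionated embryo per well, static exposure from 6 hpf, 28C, sealed and dark. Final DMSO 0.64%; trimethyltin chloride 5uM positive control.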

Assay [8] in a line: Tanguay_ZF_120hpf_PFIN_legacy: (Legacy) Oregon State University Tanguay Lab 120 Hour Post-fertilization zebrafish Assay for Pectoral Fin Malformation (AID 2283648).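 Note: each larva judged yes or no for fin defect by brightfield with dead larvae skipped.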 In a few lines: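 Dechorionated Tropical 5D wild-type zebrafish embryos, one per well, statically exposed from 6 to 120 hpf at 28C with 0.64% DMSO final. Pectoral fin malformation scored present/absent by brightfield at 120 hpf; not scored in dead embryos.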

Assay [9] in a line: Tanguay_ZF_120hpf_CFIN_legacy: (Legacy) Oregon State University Tanguay Lab 120 Hour Post-fertilization zebrafish Assay for Caudal Fin Malformation (AID 2283649). In a few lines: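 Dechorionated 5D wild-type zebrafish, static exposure 6–120 hpf, 28C, sealed and dark, 0.64% v/v DMSO final. Binary fin-malformation call at 120 hpf, brightfield; gain of signal vs DMSO baseline.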

Assay [10] can be described thus: Tanguay_ZF_120hpf_PIG_legacy: (Legacy) Oregon State University Tanguay Lab 120 Hour Post-fertilization zebrafish Assay for Pigmentation Malformation (AID 2283650). Summed up: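 Dechorionated Tropical 5D wild-type embryos, one per well from 6 hpf, statically exposed at 28C in the dark until 120 hpf, 0.64% DMSO final. Pigmentation scored present/absent by brightfield microscopy; dead embryos not scored; fitted versus DMSO.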

A short description of assay [11]: Tanguay_ZF_120hpf_SWIM_legacy: (Legacy) Oregon State University Tanguay Lab 120 Hour Post-fertilization zebrafish Assay for Swim Bladder Malformation (AID 2283654).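 Note: swim bladder malformation in each larva scored yes or no under brightfield.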 In a few lines: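 Dechorionated wild-type Tropical 5D zebrafish embryos, one per well from 6 hpf, were statically exposed at 28C until 120 hpf in 0.64% DMSO. Swim bladder malformation scored as present/absent by brightfield microscopy; not scored in dead larvae.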

A short description of assay [12]: Tanguay_ZF_120hpf_TRUN_legacy: (Legacy) Oregon State University Tanguay Lab 120 Hour Post-fertilization zebrafish Assay for Truncated Body (AID 2283655). In a few lines: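 Whole-embryo zebrafish screen: dechorionated 5D embryos, static exposure 6–120 hpf, 28C, sealed foil-covered plates, 0.64% DMSO. Binary truncation call; gain of signal versus DMSO baseline.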

Assay [13] can be described thus: Tanguay_ZF_120hpf_NC_legacy: (Legacy) Oregon State University Tanguay Lab 120 Hour Post-fertilization zebrafish Assay for Notochord and Tail Malformation (AID 2283656). Summed up:
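Dechorionated 5D zebrafish, 1/well from 6 hpf; static exposure to 120 hpf, 28C, sealed, dark; final DMSO 0.64% v/v. NC scored binary (present/absent); dead embryos not scored. Fit vs DMSO baseline, gain direction.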

A short description of assay [14]: Tanguay_ZF_120hpf_BRAI_legacy: (Legacy) Oregon State University Tanguay Lab 120 Hour Post-fertilization zebrafish Assay for Brain Malformation (AID 2283641). Summed up:
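Read-out: binary brain morphology call at 120 hpf (brightfield), fitted in gain-of-signal direction vs DMSO. Wild-type Tropical 5D embryos, static exposure, 28C, 0.64% DMSO final; 5uM trimethyltin chloride as positive control.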

The nature of assay [15]: Tanguay_ZF_120hpf_CIRC_legacy: (Legacy) Oregon State University Tanguay Lab 120 Hour Post-fertilization zebrafish Assay for Circulatory Malformation (AID 2283651). In a few lines: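 Tropical 5D wild-type embryos, dechorionated with pronase at 4 hpf, were placed singly in wells at 6 hpf and exposed statically at 28C to 120 hpf (0.64% DMSO final). Circulatory malformation was scored present/absent by brightfield microscopy.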

A short description of assay [16]: CCTE_Simmons_CellTiterGLO_HEK293T: Viability Assessment in CCTE's Assays for Thyroperoxidase (TPO) Inhibition, Simmons Lab (AID 2283665).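 For AC50: cells exposed to compound for 24 h before readout; actives reduce ATP signal below DMSO vehicle meaning cytotoxicity.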 Summed up:
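HEK293T cells in DMEM with 1% FBS were dosed with 8 concentrations (5 nM–87.5 uM final, 0.5% DMSO) for 24 hr at 37C; ATP content was read by CellTiter-Glo luminescence, loss-of-signal versus DMSO, three biological replicates.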
A general note: Cellular ATP, detected with luciferase, serves as a proxy for viable cell number.

Take `CC[C@H]1CC[C@H](NCc2cc3c(cc2OC)[C@H]2C[C@H]2C(=O)N3C)[C@H](c2ccccc2)N1`: the compound was called inactive in [1], in assay [2], in assay [3], in assay [4], in assay [5] and in assay [6]. The call in [7], in [8], in [9], in [10], in assay [11] and in assay [12] was inactive. In addition, in assay [13], the compound was called inactive.
Usually AC50 stands for the concentration giving half of the maximal activity seen. Take `CC(C)=CCC/C(C)=C/CO`: the half-maximal activity concentration (AC50) is 23.6 µM (active) in assay [1] and 31.6 µM (active) in assay [9]. In addition, the call in assay [2], in assay [3], in assay [4], in assay [5], in assay [14] and in [7] was inactive. The outcome in assay [8], in [10], in [15], in assay [11] and in assay [13] was inactive.
In the case of `CC(O)CN(CCN(CC(C)O)CC(C)O)CC(C)O` (stereo unspecified), the outcome in assay [1], in [2], in assay [3], in [5], in assay [6] and in assay [14] was inactive. For the same compound, the call in assay [7], in [8], in assay [9], in assay [10], in assay [15] and in assay [11] was inactive. The compound was classed as inactive in [12].
In the case of `O=c1n(CC2CO2)c(=O)n(CC2CO2)c(=O)n1CC1CO1` (stereo unspecified), the call in [1], in [2], in assay [3], in [5], in assay [14] and in [7] was inactive. In addition, the outcome in assay [8], in assay [9], in [10], in [15], in assay [11] and in assay [12] was inactive. For the same compound, the compound was called inactive in assay [13] and in assay [16].
Turning to `CC(C)CCCCCCCOC(=O)CCCCC(=O)OCCCCCCCC(C)C`, the call in assay [1], in [2], in assay [3], in assay [5], in assay [14] and in assay [7] was inactive. Also, the compound was called inactive in assay [8], in [9], in assay [10], in assay [15], in assay [11] and in [13].
On to `Oc1ccc2c(c1)-c1ccccc1C2`, for which the concentration at half-maximal activity (AC50) was 35.5 µM (active) in assay [1]; 48 µM (active) in assay [2]; 39.3 µM (active) in [3]; 49.1 µM (active) in assay [7]; 36 µM (active) in [8]; 35.1 µM (active) in [9]. The AC50 in assay [10] is 41 µM (active); in [16], 60.1 µM (active). For the same compound, the outcome in [5], in assay [14], in [15], in [11], in [12] and in assay [13] was inactive.
For the compound `O=C(O)c1cccc(N(Cc2cccnc2)c2ccc(OC(F)F)c(OC(F)F)c2)c1`, the call in assay [1], in assay [2], in assay [3], in [5], in assay [6] and in assay [14] was inactive. Besides, the outcome in assay [7], in assay [8], in [9], in assay [15], in assay [11] and in assay [12] was inactive. Further, the compound was classed as inactive in assay [13] and in assay [16].
For the compound `C1=CCCC=CCCC=CCC1`, the call in [1], in assay [2], in assay [3], in [5], in assay [6] and in assay [14] was inactive. In addition, the outcome in assay [7], in assay [8], in [9], in assay [10], in assay [15] and in assay [11] was inactive. Also, the compound was called inactive in assay [12] and in assay [13].
With `CCn1nc(Cc2ccccc2)cc1C1CCN(C[C@H]2C[C@H](N(C)[C@@H](C(=O)O)C(C)C)C[C@@H]2c2cccc(F)c2)CC1`, the compound was called inactive in assay [1], in assay [2], in assay [3], in assay [5], in [14] and in assay [7]. Moreover, the compound was classed as inactive in assay [8], in assay [9], in assay [10], in [15], in assay [11] and in assay [12]. Further, in assay [13], the compound was called inactive. The concentration at half-maximal activity (AC50) in [16] was 42.8 µM (active).

For the origin of these results see PubChem BioAssay (EPA / NIEHS).
